Source: PubChem BioAssay (National Center for Advancing Translational Sciences (NCATS))
NPC1 promoter act – qHTS Assay for NPC1 Promoter Activators; Huh7 NPC1 promoter luciferase reporter, 24 h; Potency, µM (top dose mostly 9.22 µM), without a hit: at the top dose activation, most hits filed as activators; 320,000 tested, 2.4% active; note: % of control where 0% means no effect; nearly all actives have a fitted effect of over 60% in size
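Cells: Huh7 expressing luciferase under the NPC1 promoter, 1500/well. Seeded 2 h, compound added, incubated 24 h at 37 °C. Luciferase reagent, 10 min ambient, then luminescence.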
FLuc modulator – qHTS profiling assay for firefly luciferase inhibitor/activator using purifed enzyme and Km concentrations of substrates (counterscreen for miR-21 project); Luciferin 4-monooxygenase (Photinus pyralis), P08659; purified FLuc, Km substrates, luminescence inhibition; Potency, µM (titrated, usually from 57.5 µM), without a hit: at the top dose activity change, negative = inhibition, actives largely listed as inhibitors; 360,000 tested, 6.9% active; AID 588342, 2011;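 note: plate controls were vehicle for no effect and reference inhibitor for full effect; nearly all actives have a fitted effect of over 55% in size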
Target sequence (P08659 whole entry, looked up): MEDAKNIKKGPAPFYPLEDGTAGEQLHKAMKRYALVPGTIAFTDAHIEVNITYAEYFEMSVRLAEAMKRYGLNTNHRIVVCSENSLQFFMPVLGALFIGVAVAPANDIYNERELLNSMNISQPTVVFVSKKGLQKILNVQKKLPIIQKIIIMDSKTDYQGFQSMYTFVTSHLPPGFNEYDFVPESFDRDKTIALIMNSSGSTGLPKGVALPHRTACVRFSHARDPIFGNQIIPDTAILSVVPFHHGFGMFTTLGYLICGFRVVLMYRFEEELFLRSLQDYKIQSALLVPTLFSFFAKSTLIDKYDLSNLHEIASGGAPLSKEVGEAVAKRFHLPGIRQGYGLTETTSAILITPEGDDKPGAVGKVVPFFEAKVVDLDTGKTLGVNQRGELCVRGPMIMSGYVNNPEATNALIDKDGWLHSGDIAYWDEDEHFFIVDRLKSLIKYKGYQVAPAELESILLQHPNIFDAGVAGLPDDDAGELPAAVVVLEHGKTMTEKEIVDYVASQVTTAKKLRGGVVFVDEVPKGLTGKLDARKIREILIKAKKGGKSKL
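Purified P. pyralis luciferase, 10 nM final, with Km-level 10 uM D-luciferin and 10 uM ATP in 50 mM Tris acetate pH 7.5, 10 mM Mg acetate, 0.01% Tween-20, 0.05% BSA; 6-point qHTS titration about 60 µM downward; luminescence read.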
ELG1 genotox – qHTS screen for small molecules that induce genotoxicity in human embryonic kidney (HEK293T) cells expressing luciferase-tagged ELG1; 330,000 tested, 1.3% active; AID 504466, 2011; Potency, µM (doses to about 46 µM), for inactives: at the top dose activity change, positive = activation, hits mostly activators; HEK293T ELG1-luciferase reporter, luminescence, 16 h; note: % of control where 0% means no effect; nearly all actives have a fitted effect of over 60% in size
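Luminescence read-out: rising ELG1-luciferase signal, reflecting elevated ELG1 protein under genetic stress, flags genotoxic compounds. Cells were treated for 16 hr at 37 °C before ONE-Glo detection.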
SMN2 splice enh – qHTS Assay for Enhancers of SMN2 Splice Variant Expression | HEK293 SMN2-luciferase splicing reporter, luminescence, 30-36 h | Potency, µM (series often up to 46.1 µM), inactives show at the top dose activity change, positive = activation, most hits filed as activators | 210,000 tested, 2.8% active; note: % of control where 0% means no effect; nearly all actives have a fitted effect of over 55% in size
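HEK293 cells carry an SMN2 minigene-luciferase reporter in which exon 7 inclusion puts luciferase in frame. Cells were seeded at 2000 cells/well, attached for 10-12 hours, then exposed to compounds for 30-36 hours at 37C before ONE-Glo luminescence.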
Rab9 promoter act – qHTS Assay for Rab9 Promoter Activators | Huh7 Rab9 promoter-luciferase reporter, luminescence, 24 h | Potency, µM (titrated, usually from 9.22 µM), without a hit: at the top dose activation, negative = inhibition, actives largely listed as activators | 320,000 tested, 2.8% active | AID 485297, 2010; note: % of control where 0% means no effect; nearly all actives have a fitted effect of over 60% in size
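Huh7 cells stably carrying Rab9 promoter–luciferase reporter, plated 1500 cells/well, compound added after 2 h and incubated 24 h at 37 °C; luciferase luminescence then read after 10 min with detection reagent.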
An asterisk follows results filed as active; ? = inconclusive; . = not tested or not shown; [ ] = another dose, or the depositor's remark. An excerpt weighted towards active compounds, which were near 7.5% of everything screened. Calls come from the whole dose curve; as a rule, active = well fitted curve in the direction sought with a large enough effect; inconclusive = small, poorly fitted or top-dose-only effect, or another doubt; inactive = no such curve, though single readings can be large; an effect the other way counts as inactive or inconclusive. Potency is the fitted concentration of half-maximal effect.

SMILES	NPC1 promoter act	FLuc modulator	ELG1 genotox	SMN2 splice enh	Rab9 promoter act
COC(=O)/C=C/c1ccc(OC(=O)OC)c(OC(=O)OC)c1	-10.0%	-19.7%	9.5%	14.1µM*	-11.9%
CCN1CCN(c2csc3ccc(Br)cc3c2=O)CC1	.	13.5µM*	.	.	.
CC(=O)Nc1ccc2oc(-c3ccccc3Br)nc2c1	0.891µM*	2.39µM*	1.84µM*	11.2µM*	0.447µM*
COc1cc(NC(=O)C2CCN(S(=O)(=O)c3ccc4[nH]c(=O)oc4c3)CC2)cc(OC)c1	-3.6%	-1.0%	0.5%	.	-5.9%
Cc1ccc(N=Nc2c(C)[nH]n(C(N)=S)c2=O)cc1C	3.55µM*	3.79µM*	?	10µM*	3.55µM*
Cn1c(=N)n(CC(=O)c2ccc(Br)s2)c2ccccc21	8.6%	8.49µM*	2.51µM*	?	?
O=C(/C=C/c1ccc(O)c([N+](=O)[O-])c1)c1ccc2ccccc2c1	22.5%	7.57µM*	0.0%	.	1.7%
O=C1CN(C(=O)C2CCC(=O)N(CCc3ccc(Cl)cc3)C2)CCN1 (configuration not stated)	-5.9%	1.9%	3.0%	.	16.3%
CNc1ccccc1C(=O)OCC(=O)c1ccccc1	8.6%	7.57µM*	17.3%	?	16.3%
COc1ccc(-c2noc(-c3cc(C(C)C)[nH]n3)n2)cc1	.	21.3µM*	.	.	.
O=C(NCCc1cccs1)c1ccc(Cl)c(Cl)c1	3.16µM*	10.7µM*	?	.	2.24µM*
COc1cccc(-c2nnc(SCc3cccnc3)o2)c1	?	23.9µM*	13.2%	12.0%	3.98µM*
Cc1sc2nc(-c3ccco3)oc(=O)c2c1C	8.9%	?	13.7%	20.3%	11.8%
CNS(=O)(=O)c1cccc(C(=O)OCC(=O)c2cc(C)n(CC3CCCO3)c2C)c1 (configuration not stated)	2.51µM*	1.35µM*	?	.	2.82µM*
Cn1c(-c2nonc2NC(=O)c2ccc(C(C)(C)C)cc2)nc2ccccc21	0.0%	-6.4%	-2.1%	-2.4%	-3.8%
Cc1cccc(CCNC(=O)CN(c2ccc(C(C)C)cc2)S(=O)(=O)c2c(C)nn(C)c2C)c1	.	-0.3%	.	-9.5%	.
CCN(CC(=O)NCc1ccc(F)cc1)CC(=O)Nc1cc(S(=O)(=O)N(C)C)ccc1C	0.2%	6.7%	-7.1%	.	-3.1%
COC(=O)[C@@H]1C[C@H]1[C@@H](NC(=O)c1ccccc1)c1ccccc1	-2.6%	1.7%	-1.6%	-16.2%	-7.4%
CCOc1ccc(CCNC(=O)c2ccc(CSCc3ccccc3C)o2)cc1OCC	.	-12.5%	.	.	.
O=C(NCCCNC(=O)c1ccccn1)c1cccc(F)c1	-7.0%	3.0%	3.5%	.	4.3%
CNc1ccccc(-c2ccc3cc4c(cc3n2)OCO4)c1=O	?	3.38µM*	?	.	?
CC(=O)N(C(C)=O)S(=O)(=O)c1ccc(N=NN2CCOCC2)cc1	0.6%	2.7%	4.3%	0.5%[1.84 µM]	7.1%
COc1ccc(N=C2C(=Nc3ccc(OC)cc3)N(c3ccc(OC)cc3)C(=S)N2C(=O)c2ccc(OC)cc2)cc1	0.3%	?	0.2%	3.6%	3.2%
CCC(=O)N1CC2(CC(c3cccc(NC(=O)COc4ccc(Cl)cc4)c3)=NO2)C[C@@H]1C(N)=O (some centres not stated)	1.8%	16.9µM*	-3.3%	.	-2.4%
O=C(c1cc(-c2cccc(O)c2)on1)N1CCCCC1	?	3.01µM*	3.66µM*	?	?
SMILES	NPC1 promoter act	FLuc modulator	ELG1 genotox	SMN2 splice enh	Rab9 promoter act
Cc1cc(C)n(-c2ccc(NC(=O)C3CCCCN3C(=O)c3sccc3C)cc2)n1 (configuration not stated)	1.8%	-2.1%	-16.5%	.	5.0%
O=C(NCc1cccnc1)c1ccc(Cl)cc1[N+](=O)[O-]	-2.0%	3.2%	3.1%	?	-8.3%
NC(CSS(=O)(=O)O)=N[C@@H]1C[C@H]2CC[C@@H]1C2	.	.	.	-8.0%[9.22 µM]	.
COc1cc(/C=N/Nc2nc3ccccc3[nH]2)cc(Br)c1OCC(=O)N(C)C	-6.6%	23.9µM*	-9.8%	-22.5%	-4.0%
Cc1cc(N2CCC(C)CC2)n2nc(C)c(-c3ccccc3)c2n1	-3.1%	-9.7%	-8.5%	-19.9%	-7.5%
COc1ccc(OC)c(NC(=O)C(C)n2c(=O)c(-c3ccccc3NC(C)=O)nc3ccccc32)c1 (configuration not stated)	.	-7.4%	.	.	.
COc1ccc(NC(=O)CN(C)C(=O)CNC(=O)c2ccc3ccccc3c2)cc1	25.9%	23.9µM*	14.1%	.	?
CNS(=O)(=O)c1cccc(C(=O)OCC(=O)c2cc(C)n(-c3ccc4c(c3)OCO4)c2C)c1	-1.4%	?	11.1%	-23.6%	-2.8%
C#CCN1C(=O)S/C(=C/C=C/c2ccc(N(C)C)cc2)C1=O	3.16µM*	2.69µM*	9.2µM*	7.08µM*	2µM*
O=C(Cc1csc(NC(=O)Nc2ccc(Cl)cc2)n1)NCc1cccnc1	23.8%	3.01µM*	-0.3%	.	23.8%
CCOc1ccc(N2C(=O)S/C(=C\c3cccn3C)C2=O)cc1	12.3%	-3.6%	11.5%	?	29.0%
O=C(COc1ccccc1Cl)Nc1ccc2[nH]c(=O)[nH]c2c1	-2.0%	-13.4%	0.8%	.	-0.9%
Cn1c(=O)n(C)c2cc(NS(=O)(=O)c3ccc(C(C)(C)C)cc3)c(NCc3ccccc3)cc21	.	?	.	5.62µM*	.
CC(C)Oc1ccc(C(=O)NCc2cccs2)cc1	29.8%	13.5µM*	?	21.5%	?
Cc1ccc(-c2nc3ccccn3c2Nc2ccccc2C)s1	.	-19.5%	.	26.3%	.
Cc1cccc(C(=O)Nc2cccc(C(=O)N/N=C/c3ccc4c(c3)OCO4)c2)c1	29.3%	1.9µM*	9.1%	.	27.5%
CN1N=C2c3ccccc3CCC2C1c1ccc(C(F)(F)F)cc1 (configuration not stated)	26.3%	?	0.3%	.	24.4%
O=C(Nn1cnnc1)c1cc2c(s1)CCCCC2	15.3%	6.75µM*	?	?	18.4%
O=C(Nc1ccc(N2CCOCC2)cc1)Nc1cnsn1	?	16.9µM*	14.5%	12.6µM*	?
Cn1c(=O)n(C)c2cc(N3CCOCC3)c(NS(=O)(=O)c3ccc(C(C)(C)C)cc3)cc21	.	-1.4%	.	-3.9%	.
COc1ccccc1N=NC1C(=O)N(C(N)=S)N=C1C (configuration not stated)	-1.5%	?	-4.9%	.	0.7%
CC(C)c1cc(C(=O)N/N=C/c2ccoc2)cs1	?	12µM*	?	.	?
